In PubChem BioAssay (NCI):
This is part of a sample that, as a whole, favours compounds with a hit. Of some 83,000 tested, about 20% had one in any assay.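 Step 1: grow cells in 96-well plates. Step 2: add test compound at a single concentration. Step 3: incubate 48 h. Step 4: record percent growth.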 Unmarked numbers belong to inactive results. Calls of active or inactive are those of the source. The calls were made as follows: active = growth percent below 10; inactive = the rest.

Columns and labels:
Test in all cases: NCI-60 one-dose screen, 48 h (100 = growth as untreated, 0 = no growth, -100 = all killed)
Details in all cases: 10 µM unless noted
SR leukemia = tested on: SR leukemia
RPMI-8226 leukemia = tested on: RPMI-8226 leukemia
OVCAR-8 ovarian = tested on: OVCAR-8 ovarian
OVCAR-5 ovarian = tested on: OVCAR-5 ovarian
OVCAR-4 ovarian = tested on: OVCAR-4 ovarian
IGROV1 ovarian = tested on: IGROV1 ovarian
OVCAR-3 ovarian = tested on: OVCAR-3 ovarian
HS 578T breast = tested on: HS 578T breast
NCI/ADR-RES ovarian = tested on: NCI/ADR-RES ovarian
SK-OV-3 ovarian = tested on: SK-OV-3 ovarian

Row | SMILES | growth (SR leukemia) | growth (RPMI-8226 leukemia) | growth (OVCAR-8 ovarian) | growth (OVCAR-5 ovarian) | growth (OVCAR-4 ovarian) | growth (IGROV1 ovarian) | growth (OVCAR-3 ovarian) | growth (HS 578T breast) | growth (NCI/ADR-RES ovarian) | growth (SK-OV-3 ovarian)
1 | C#CCN1C(=O)/C(=c2\sc3n(c2=O)C2C(NN=3)N(CC)C(=O)N2CC)c2ccccc21 (configuration not stated) | 10.1% | 18.6% | 25.4% | 33.5% | 47.5% | 27.6% | -13.6% (active) | -5.36% (active) | -4.94% (active) | –
2 | Cc1oc2nc[nH]c(=O)c2c1C(=O)/C=C/c1ccc(Cl)cc1Cl | 33% | 28.4% | 45.4% | 134% | 68.6% | 89.2% | 48.6% | 102% | 43% | –
3 | COc1ccc(/C=C/c2cc(N3CCOCC3)c3cc(F)c(F)cc3n2)cc1OC | 16.2% | 43.2% | 28.6% | 65.5% | 35.8% | – | – | 74.7% | 4.66% (active) | 55.5%
4 | COc1ccc2c(c1)C(=O)/C(=C/c1ccc(O)cc1)O2 | 74.1% | 35.1% | 93.1% | 103% | 85.2% | – | – | 73.5% | 104% | 104%
5 | NC(=O)c1cccc(N2Cc3ccccc3OC3=C2C(=O)c2c(O)ccc(O)c2C3=O)c1 | -5.71% (active) | -13.4% (active) | -41.9% (active) | -68.1% (active) | -93.5% (active) | – | -94.2% (active) | – | 10% | 20.8%
6 | COc1ccc(C(=O)/C=C/c2cc(C(=O)c3cc(OC)c(OC)c(OC)c3)ccc2OC)cc1 | 6.69% (active) | 14.6% | 43.8% | 45% | – | 62.2% | 60.6% | 62.5% | 26.5% | 90%
7 | COc1cccc(/C=C/c2c(C(=O)O)cccc2[N+](=O)[O-])c1OC | 103% | 107% | 110% | 103% | 113% | – | 102% | – | 109% | 88.2%
8 | COc1ccc(/C=c2\sc3n(c2=O)C2C(NN=3)N(C)C(=O)N2C)cc1 (configuration not stated) | -10.6% (active) | 20.3% | 35% | 54.9% | 51.2% | 40% | -3.86% (active) | 8.08% (active) | 10.4% | –
9 | CCN1C(=O)N(CC)C2C1NN=c1s/c(=C\c3ccccn3)c(=O)n12 (configuration not stated) | 5.28% (active) | 22.5% | 31.2% | 58.9% | 50.2% | 43.7% | 2.57% (active) | 7.13% (active) | 2.1% (active) | –
10 | C=C1C(=O)O[C@H]2[C@H]1CC/C(COC(=O)NCc1cc(OC)c(OC)c(OC)c1)=C\CC[C@@]1(C)O[C@@H]21 | 4.5% (active) | 43.6% | 43.9% | 85% | 60.5% | – | 21.2% | 71.5% | 110% | 101%
11 | C=C1C(=O)O[C@H]2[C@H]1CC/C(COC(=O)NCCc1ccc(OC)cc1)=C\CC[C@@]1(C)O[C@@H]21 | -4.05% (active) | 17.5% | 2.7% (active) | 30.9% | 17.4% | – | -29.6% (active) | 46% | 78.9% | 89.3%
12 | COc1ccc(NC(=O)/N=c2\oc3c(OC)cccc3cc2-c2cc3ccccc3[nH]2)cc1 | 107% | 173% | 49.1% | 88.3% | 69.8% | 50% | 64.4% | 7.84% (active) | 57.7% | –
13 | COc1cc2oc(-c3cccc(NC(=O)Nc4ccc5c(c4)OCO5)c3)cc(=O)c2c(OC)c1OC | 33.3% | -1.59% (active) | 44.3% | 118% | 69.1% | 62.5% | 56% | 59.4% | 57.6% | –
14 | COc1cc(-c2cc(/C=C3\CCCCC3=O)[nH]n2)cc(OC)c1OC | 49.2% | 86.4% | 102% | 103% | 95% | – | 104% | 99.4% | 103% | 128%
15 | C=C1C(=O)O[C@H]2[C@H]1CC/C(COC(=O)NCc1cc(OC)cc(OC)c1)=C\CC[C@@]1(C)O[C@@H]21 | 3.61% (active) | 5.14% (active) | -9.79% (active) | 18.1% | 9.29% (active) | – | -76.8% (active) | 37.1% | 63.4% | 81.7%
16 | COc1ccc(OC)c(/C=C2\Oc3cc(OCCN4CCCC4)ccc3C2=O)c1 | 56.6% | 93.5% | 92% | 94.5% | 98.5% | 95.8% | 101% | 86.4% | 86.4% | –
17 | CCCCCCCCCCn1cc[n+](C)c1 | 104% | 116% | 11.5% | 45.6% | 22.7% | – | 45.9% | 30.3% | 82.2% | 44.5%
18 | COc1ccc(C2CC(=O)Nc3c2c(C)nn3-c2nc3ccccc3[nH]2)cc1OC (configuration not stated) | 32.8% | 85.4% | 62% | 111% | 62% | – | – | – | 77.7% | 17.7%
19 | COC1=CC(c2ccc[nH]2)=N/C1=C\c1[nH]c(C)c(C(=O)CCCCC(=O)Nc2ccccc2)c1C | 44% | 126% | -46.4% (active) | 64.4% | 54.4% | – | 40.6% | 82.2% | 32.9% | 77.5%
20 | CCCCCCCC/C=C\CCCCCCCCOc1ccccc1CCOP(=O)(O)OCC[N+](C)(C)C | 42.4% | -0.933% (active) | 60.3% | 85.1% | 80.3% | 9.7% (active) | 56.4% | 88% | 98.4% | –
21 | CCCCCC/C=C\CCCCCCCCOc1ccc(CCOP(=O)(O)OCC[N+](C)(C)C)cc1 | 50.7% | 23.8% | 80.9% | 90.3% | 86.1% | 42.6% | 74.8% | 89.5% | 100% | –
22 | COc1ccc(C(=O)c2cc(OC)c(OC)c(OC)c2)cc1/C=C/C(=O)c1ccc2c(c1)OCO2 | -10.3% (active) | -3.8% (active) | 19.4% | -16.7% (active) | – | 16.9% | 1.03% (active) | 54% | 5.77% (active) | 36.6%
23 | COc1ccc(/C=C(\C#N)c2ccc([N+](=O)[O-])cc2)c2ccccc12 | 31% | 82.8% | 15.8% | 92.8% | 2.84% (active) | – | 62.6% | 26.2% | 50% | 5.28% (active)
24 | C=C1C(=O)O[C@H]2[C@H](O)[C@@H](C)CCC/C(C)=C/CC[C@@]3(C)O[C@@H]3C[C@@H]12 | 94.3% | 99.8% | 88.7% | 95.8% | 103% | – | 72.6% | – | 97.6% | 96.8%
25 | Cc1oc2nc[nH]c(=O)c2c1C(=O)/C=C/c1ccc(Cl)cc1 | -30.6% (active) | -14.1% (active) | 15.8% | 34.5% | 29.8% | 38.9% | 4.32% (active) | 60.5% | 10.4% | –
26 | CCCCOc1nc2c(C)cccc2cc1C1CNC(=O)c2ccccc2N1 (configuration not stated) | 18.1% | 57.5% | 81.2% | 112% | 71.7% | – | 20% | 69.7% | 51.3% | 69.2%
27 | COc1ccc(C(=O)c2cc(OC)c(OC)c(OC)c2)cc1/C=C/C(=O)c1ccc(OC)c(OC)c1 | 3.96% (active) | 8.82% (active) | 26.1% | 0.936% (active) | – | 29.7% | -22.1% (active) | 31.5% | 19% | 38.4%
28 | COc1ccc(/C=C/c2nc(N3CCOCC3)c3nc(Cl)c(Cl)cc3n2)cc1OC | 83.3% | 98.7% | 99% | 109% | 108% | – | – | 113% | 99.4% | 105%
29 | c1ccn2nnnc2c1 | 96.5% | 102% | 105% | 105% | 103% | 113% | 70.6% | 105% | 102% | –
30 | C=C1C(=O)O[C@H]2[C@H]1CC/C(COC(=O)NCc1ccc(OC)cc1)=C\CC[C@@]1(C)O[C@@H]21 | -1.29% (active) | 25.8% | 21.5% | 78.2% | 41.2% | – | 5.71% (active) | 59.2% | 86.9% | 84.8%
